High-throughput results from PubChem BioAssay.
This is a sample that favours compounds with a hit; in the whole collection about 2.8% have one here.
Pol eta inh-1 = qHTS for Inhibitors of Polymerase Eta; recombinant Pol eta, fluorescent DNA replication assay; hit rate 1.2% among 390,000; Potency, µM (top dose mostly 114 µM), inactives show top-dose activity change, negative = inhibition, hits mostly inhibitors; note: potency is the fitted concentration of half-maximal effect; % is set by controls: 0 for no effect and ±100 for the full control effect
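Pol eta (10 nM) was preincubated with compounds for 15 min at room temperature, after which fluorescent replication substrate (50 nM final) was added to start the reaction. Fluorescence was read kinetically at 0 and 10 min.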
Pol beta inh = qHTS Assay for Inhibitors of DNA Polymerase Beta; Pol beta primer extension/strand displacement, fluorescence kinetic; Potency, µM (titrated, usually from 114 µM), without a hit: at the highest dose activity change, negative = inhibition, actives largely listed as inhibitors; hit rate 1.3% among 340,000; AID 485314, 2010; note: potency is the fitted concentration of half-maximal effect; % is set by controls: 0 for no effect and ±100 for the full control effect
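Human Pol beta at 10 nM; strand-displacement substrate 50 nM final. Compound exposure 15 min at room temperature before start, reaction 10 min at room temperature.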
FEN1 inh = qHTS Assay for the Inhibitors of Human Flap endonuclease 1 (FEN1); P39748; Recombinant FEN1 flap cleavage, fluorescence, 15 min; Potency, µM (top dose mostly 114 µM), for inactives: at the top dose activity change, negative = inhibition, hits mostly inhibitors; hit rate 0.35% among 390,000; note: potency is the fitted concentration of half-maximal effect; % is set by controls: 0 for no effect and ±100 for the full control effect; nearly all actives have a fitted effect of over 65% in size
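Read-out was taken twice, immediately and after 15 min, following addition of 50 nM substrate to 10 nM FEN1 that had sat with test compound for 15 min at room temperature. Curves came from a four-parameter Hill model.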
POLI inh = qHTS for Inhibitors of Polymerase Iota; hit rate 1% among 390,000; Pol iota fluorescent replication assay, 10 min; AID 588590, 2011; Potency, µM (series often up to 115 µM), for the others: at the highest dose activity, negative = inhibition, most hits filed as inhibitors; note: potency is the fitted concentration of half-maximal effect
Target sequence (Q9UNA4 whole entry, looked up): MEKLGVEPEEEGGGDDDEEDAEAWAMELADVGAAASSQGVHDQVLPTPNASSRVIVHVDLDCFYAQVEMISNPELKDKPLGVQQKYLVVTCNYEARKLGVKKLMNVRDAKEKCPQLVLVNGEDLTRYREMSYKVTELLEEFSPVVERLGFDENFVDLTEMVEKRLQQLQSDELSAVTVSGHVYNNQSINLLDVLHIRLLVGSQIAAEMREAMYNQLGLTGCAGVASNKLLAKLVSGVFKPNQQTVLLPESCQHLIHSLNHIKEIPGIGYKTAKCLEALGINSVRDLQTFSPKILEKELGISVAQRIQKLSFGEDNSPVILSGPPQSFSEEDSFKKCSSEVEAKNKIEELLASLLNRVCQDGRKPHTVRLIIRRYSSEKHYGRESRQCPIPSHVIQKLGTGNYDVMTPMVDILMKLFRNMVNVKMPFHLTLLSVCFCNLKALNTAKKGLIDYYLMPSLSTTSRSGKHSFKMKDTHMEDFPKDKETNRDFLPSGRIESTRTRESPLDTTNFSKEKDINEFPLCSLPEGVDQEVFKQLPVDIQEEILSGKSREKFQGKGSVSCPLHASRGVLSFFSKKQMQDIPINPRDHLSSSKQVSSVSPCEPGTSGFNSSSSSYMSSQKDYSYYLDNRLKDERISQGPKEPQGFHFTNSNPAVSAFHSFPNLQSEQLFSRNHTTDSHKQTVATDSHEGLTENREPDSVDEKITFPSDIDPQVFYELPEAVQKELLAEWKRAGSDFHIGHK
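Pol iota at 10 nM preincubated 15 min with compounds at room temperature; reaction started with fluorescent substrate, 50 nM final. Fluorescence read kinetically at 0 and 10 min; buffer-only wells as negative control.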
Pol kappa inh-1 = qHTS for Inhibitors of Polymerase Kappa | DNA polymerase kappa (Homo sapiens), Q9UBT6 | purified Pol kappa, fluorescent DNA synthesis assay, 10 min | Potency, µM (series often up to 107 µM), for inactives: at the highest dose activity, negative = inhibition, usual class: inhibitors | hit rate 0.53% among 400,000; note: potency is the fitted concentration of half-maximal effect; % is set by controls: 0 for no effect and ±100 for the full control effect
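10 nM Pol kappa preincubated 15 min at room temperature with compounds, then reaction started with substrate at 50 nM final. Fluorescence read kinetically at 0 and 10 min; buffer-only wells served as negative control.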
PI5P4K alpha inh = qHTS for Inhibitors of phosphatidylinositol 5-phosphate 4-kinase (PI5P4K). PI5P4Kalpha enzyme, ADP-Glo luminescence, 60 min; active compounds read low. max response, %. hit rate 1.2% among 330,000. AID 652105, 2013; active = max response of -50% or lower; inconclusive = between -30% and -50%; inactive = -30% or higher; note: value at the top dose of about 77 µM; % is set by controls: 0 for no effect and ±100 for the full control effect
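Luminescence from ADP-Glo served as readout of PI5P4Kalpha activity in a qHTS format. Reaction: enzyme, substrate, compound, ATP at 5 microM final, 60 min at RT.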
Pol kappa inh-2 = qHTS for Inhibitors of Polymerase Kappa: Confirmatory Assay for Cherry-picked Compounds; AID 720501, 2013; purified Pol-kappa, fluorescent strand-displacement substrate; shares compounds with Pol eta inh-1; Potency, µM, hits mostly inhibitors; hit rate 76% among 920; note: potency is the fitted concentration of half-maximal effect
Pol eta inh-2 = qHTS for Inhibitors of Polymerase Eta: Confirmatory Assay for Cherry-picked Compounds. shares compounds with Pol eta inh-1. Pol eta primer extension, TAMRA/BHQ fluorescence, 10 min. Potency, µM, actives largely listed as inhibitors. hit rate 64% among 2,600. AID 720502, 2013; note: potency is the fitted concentration of half-maximal effect
* hit, by the source's call; [ ] = remark or other dose. Unless noted, calls come from the whole dose curve; as a rule, active = well fitted curve in the direction sought with a large enough effect; inconclusive = small, poorly fitted or top-dose-only effect, or another doubt; inactive = no such curve, though single readings can be large; an effect the other way counts as inactive or inconclusive.

For O=C(O)c1cccc(NC(=O)c2ccc3c(c2)C(=O)N(Cc2ccco2)C3=O)c1 the results were Pol eta inh-1 18µM*, Pol beta inh inconclusive, FEN1 inh -8%, POLI inh 50µM*, Pol kappa inh-1 inconclusive, PI5P4K alpha inh -26, Pol kappa inh-2 67* and Pol eta inh-2 43*.
Screening COc1ccc(Cn2c(O)c(C=Nc3ccccc3C(=O)O)c3ccccc3c2=O)cc1 returned Pol eta inh-1 20µM*, Pol beta inh inconclusive, FEN1 inh inconclusive, POLI inh inconclusive, Pol kappa inh-1 -45%, PI5P4K alpha inh -13 and Pol eta inh-2 67*.
For Cc1nc2sc3c(O)cc(=O)[nH]c3c2c(C)c1C the results were Pol eta inh-1 0%, Pol beta inh -8%, FEN1 inh -11%, POLI inh 3%, Pol kappa inh-1 -6% and PI5P4K alpha inh inconclusive.
O=C(CSc1nc2ccc(Cl)cc2[nH]1)NCc1ccco1 was read as Pol eta inh-1 5%, Pol beta inh -12%, FEN1 inh -3%, POLI inh 9%, Pol kappa inh-1 -16% and PI5P4K alpha inh -21.
Screening CCOC(=O)c1c(NC(=O)COc2ncnc3ccccc23)sc(C)c1C returned Pol eta inh-1 -7%, Pol beta inh -17%, FEN1 inh -16%, POLI inh 6%, Pol kappa inh-1 -3% and PI5P4K alpha inh 5.
For Cc1csc(NC(=O)CSc2nc(C(C)C)nc3ccccc23)n1 the results were Pol eta inh-1 -11%, Pol beta inh 5%, FEN1 inh -7%, POLI inh 23%, Pol kappa inh-1 -4% and PI5P4K alpha inh 0.
Screening O=C(OCc1cc(=O)n2ccsc2n1)c1ccccc1NCCO returned Pol eta inh-1 22µM*, FEN1 inh 9%, POLI inh 20µM*, Pol kappa inh-1 inconclusive, PI5P4K alpha inh inconclusive and Pol eta inh-2 inconclusive.
For COc1cc(NC(=O)CNC(=O)Cn2cnc3sc(C)c(C)c3c2=O)cc(OC)c1OC the results were Pol eta inh-1 -3% and PI5P4K alpha inh -7.
For N#Cc1c(C(=O)c2cccs2)no[n+]1[O-] the results were Pol eta inh-2 inconclusive.
`COc1ccc(/C=C/C(=O)O)cc1S(=O)(=O)N1CCc2ccccc2C1` gave Pol eta inh-1 inconclusive, Pol beta inh inconclusive, FEN1 inh 0%, POLI inh inconclusive, Pol kappa inh-1 -11%, PI5P4K alpha inh inconclusive and Pol eta inh-2 inconclusive.
Screening CC(C)Oc1ccc(C(=O)N(Cc2ccc(N(C)C)cc2)Cc2ccco2)cc1 returned Pol beta inh 21%, FEN1 inh -10%, POLI inh -15% and Pol kappa inh-1 -2%.
`Cn1c(-n2cccc2)c(-c2c(-c3ccccc3)[nH]c3c2c(=O)[nH]c(=O)n3C)c(=O)[nH]c1=O` gave Pol eta inh-1 79µM*, Pol beta inh 16µM*, FEN1 inh 1%, POLI inh 79µM*, Pol kappa inh-1 inconclusive and Pol kappa inh-2 inconclusive.
For CC(=O)NS(=O)(=O)c1ccc(NC(=O)c2cc(-c3ccc(C)c(C)c3)nc3ccccc23)cc1 the results were Pol eta inh-1 22µM*, Pol beta inh 25µM*, FEN1 inh -16%, POLI inh -22%, Pol kappa inh-1 -7%, PI5P4K alpha inh inconclusive and Pol eta inh-2 76*.
CC(=O)NCc1ccc(C(=O)COC(=O)COc2ccccc2)s1 was read as Pol eta inh-1 22µM*, FEN1 inh 5%, POLI inh 45µM*, Pol kappa inh-1 inconclusive, PI5P4K alpha inh -1 and Pol eta inh-2 76*.
Screening COc1ccccc1CNC(=O)COC(=O)c1nccnc1N returned Pol eta inh-1 1%, Pol beta inh 2%, FEN1 inh -11%, POLI inh 14%, Pol kappa inh-1 -12% and PI5P4K alpha inh -25.
For O=C(O)c1cc([N+](=O)[O-])ccc1-c1ccc([N+](=O)[O-])cc1C(=O)O the results were Pol eta inh-1 20µM*, PI5P4K alpha inh 0, Pol kappa inh-2 3.8* and Pol eta inh-2 60*.
For Cc1cc(C)n2c(SCC(O)=C(C#N)c3nc4ccccc4[nH]3)nnc2n1 the results were Pol eta inh-1 25µM*, FEN1 inh inconclusive, POLI inh 11µM*, Pol kappa inh-1 inconclusive, PI5P4K alpha inh -74* and Pol eta inh-2 inconclusive.
Screening Nc1ccc(C(=O)Nc2ccc3c(O)cc(S(=O)(=O)O)cc3c2)cc1 returned Pol eta inh-1 11µM*, FEN1 inh inconclusive, POLI inh inconclusive, Pol kappa inh-1 inconclusive, PI5P4K alpha inh -52*, Pol kappa inh-2 inconclusive and Pol eta inh-2 76*.
For O=C(O)/C(=C\c1cccc(F)c1)c1ccc(S(=O)(=O)N2CCCC2)s1 the results were Pol eta inh-1 inconclusive, FEN1 inh 0%, POLI inh -21%, Pol kappa inh-1 -6% and PI5P4K alpha inh -13.
`Cc1ccc(S(=O)(=O)c2cn(Cc3ccccc3)c3cc(N4CCCC4)c(F)cc3c2=O)cc1` gave Pol eta inh-1 -16%, Pol beta inh 41%, FEN1 inh -8%, POLI inh 6% and Pol kappa inh-1 -8%.
Screening N#CC(=Cc1ccc(-c2ccccc2)cc1)C(=O)c1ccccc1 returned PI5P4K alpha inh -1.
For Cc1ccc(C)c(OCC(=O)Nc2cc(NC(=O)COc3cc(C)ccc3C)cc(C(=O)O)c2)c1 the results were Pol eta inh-1 50µM*, Pol beta inh 0%, FEN1 inh -25%, POLI inh inconclusive, Pol kappa inh-1 -13%, PI5P4K alpha inh 0 and Pol eta inh-2 67*.
